Pf apPOL inh: Pf-apPOL inhibitors, biochemical, fluorescence | hit rate 0.25% among 210,000 | Plasmodium falciparum apicoplast DNA polymerase (apPOL) | Recombinant Pf-apPOL, molecular beacon fluorescence, 1.5 h | inhibition, % at 10 µM
mHTT-CaM PPI inh: mutant huntingtin-calmodulin interaction inhibitors – biochemical, AlphaScreen, primary screen; AID 1671202, 2021; inhibition, % at 15 µM; hit rate 3.6% among 190,000; AlphaScreen His-mHTT/GST-CaM binding, luminescence; P42858;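 further: 0% = both proteins with DMSO and 100% = one protein alone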
* = called active by the depositor; · = not tested or not shown. The list is not random: actives were taken first. Their share in the collection is about 3.6%. No stated cut-off is given here; in the data, active means inhibition above about 50%; inactive means the rest.

SMILES	Pf apPOL inh	mHTT-CaM PPI inh
Cc1ccc(C)c(NC(=O)N2CCC(N3CCN(Cc4ccccc4)C3=O)CC2)c1	-11	-2
CC(NC(=O)CCc1ccccc1)c1ccccc1 (stereo not drawn)	-12	-13
Cc1ccc([N+](=O)[O-])cc1N=Cc1cc2c(cc1[N+](=O)[O-])OCO2	-10	43
COc1ccc(Nc2nc(NN)nc(OCC(F)(F)F)n2)cc1	·	92*
COc1ccc(OC)c(C2C3=C(Nc4c2c(=O)n(C)c(=O)n4C)c2ccccc2C3=O)c1 (stereo not drawn)	-6	-1
COc1cccc(C(CC(=O)N2CCOCC2)c2cnc3n2CCCC3)c1 (stereo not drawn)	-1	-5
OCc1cn(-c2ccccc2)nc1-c1cccnc1	-1	-3
COCC(=O)N1CCCC2(C1)Nc1ccccc1NC2=NC1CCCC1 (stereo not drawn)	-3	38
Cc1ccc([C@H]2C[C@H](O)[C@@H](n3cc(C4CC4)nn3)CN2Cc2cccs2)cc1	-4	100*
COc1ccc(C(=O)Nc2c3c(nn2-c2cccc(C)c2)CSC3)cc1	-8	35
O=C(NCCc1ccc(Cl)cc1)c1cc(-c2cccnc2)nc2ccccc12	-7	58*
COc1ccccc1CC(=O)N1CCN(c2ccccn2)CC1	-5	-1
CCCCNC(=O)CC1N=C2c3ccccc3N=C(SCC(=O)NC3CCCCC3)N2C1=O (stereo not drawn)	1	15
COc1cccc(C2C(N3C(=O)c4ccccc4C3=O)C(=O)N2c2ccc(Br)cc2)c1 (stereo not drawn)	9	9
COc1ccc(C2=NN(C(=O)CN3CCOCC3)C(c3ccc(F)cc3)C2)cc1 (stereo not drawn)	-4	40
CC(C)CN1CCn2cc(C(=O)N3CCN(c4ccccc4)CC3)nc2C1	-6	58*
Cc1ccc(CNC(=O)Cc2cn(C)c3ncccc23)cc1	2	-15
COc1ccc(C2CC(c3cccc(C)c3)=NN2C(=O)CN2CCOCC2)cc1 (stereo not drawn)	-3	66*
c1ccc(-c2ccc(SCc3nc(-c4ccccc4)no3)nn2)cc1	-3	-4
O=C(Nc1cccc(F)c1)c1ccc(N2CCC(NCc3ccccc3O)C2)nc1 (stereo not drawn)	-2	9
CNC(=O)c1cc(Nc2nnc(-c3ccc(C)cc3)c3ccccc23)ccc1OC	0	72*
CN(Cc1ccccc1)C(=O)c1cc2n(n1)C(C(F)(F)F)CC(c1ccccc1)N2 (stereo not drawn)	23	53*
O=C(CN1CCN(S(=O)(=O)c2cccc([N+](=O)[O-])c2)CC1)c1ccc2c(c1)OCO2	-5	-11
COc1ccc(C2/C=C\CN(C(=O)Nc3ccc(C(F)(F)F)cc3)CC(=O)N2Cc2ccc(F)cc2)cc1 (stereo not drawn)	-5	59*
O=C(SCc1cccc(C(F)(F)F)c1)c1ccc(Cl)c(Cl)c1	3	·
SMILES	Pf apPOL inh	mHTT-CaM PPI inh
Cc1cc(C(=O)Nc2ccccc2F)nc2ccnn12	-4	-8
CC(C)NC(=O)c1ccc(OCC2CCCN(C(=O)C3(c4ccccc4)CC3)C2)cc1 (stereo not drawn)	-6	7
COc1cccc(/C=C2\C(=O)NN(c3ccc(C)c(C)c3)C2=O)c1	-5	9
COc1ccc(CCNC(=O)C2Cc3cc(C(F)(F)F)ccc3N3CCCC23)cc1 (stereo not drawn)	3	6
O=C(O)C(O)Cc1ccc(O)c(O)c1 (stereo not drawn)	84*	·
CCCCOc1ccc2c(c1)C(=O)c1cc(OCCCC)ccc1-2	-3	7
Cc1nc(N2CCOCC2)c2c(C)c(C(=O)Nc3ccc(Br)cc3C)sc2n1	-2	-2
CCN(CC)CCC(c1ccc(N(C)C)cc1)c1c(OC)cc(OC)c2c1OC(=O)CC2c1ccc(N(C)C)cc1 (stereo not drawn)	0	101*
O=C(Nc1cccc(-c2nc3ncccc3o2)c1)c1cc([N+](=O)[O-])ccc1Br	1	19
O=C(Nc1cccnc1)C(=O)Nc1cccnc1	-5	82*
O=C(Cn1cc2c(n1)CCCCC2)NCc1ccccc1Cl	1	-4
N#CC1=C(N)Oc2cc(N)ccc2C1c1ccc(Cl)c(Cl)c1 (stereo not drawn)	-12	75*
CC(CCC(=O)N=Nc1c(O)[nH]c2c(Cl)cc(Cl)cc12)C1CCC2C3C(O)CC4CC(O)CCC4(C)C3CCC12C (stereo not drawn)	0	67*
CC1(C)C(C=C(Cl)Cl)C1C(=O)Nc1ccc([N+](=O)[O-])cc1 (stereo not drawn)	-6	99*
CC1CCCCN1C(=O)CSc1nnc2sc3ccccc3n12 (stereo not drawn)	-4	-16
O=C(NCc1ccccc1)c1cc(N2CCCC2)n2nccc2n1	-1	-30
CN1CCN(C2=NC(=O)/C(=C/c3ccccc3)S2)CC1	-7	2
O=C(CC1CCCC1)N1CCC(O)(c2ccccc2)C(N2CCCC2)C1 (stereo not drawn)	1	77*
COc1ccc(C2=NN(C(=O)CCCC(=O)O)C(c3ccccc3OC)C2)cc1OC (stereo not drawn)	-12	7
CCn1ccc2oc(C)c(C(=O)NCc3cc(C)ccc3C)c2c1=O	-2	4
CN(C)c1ccc(C(CNC(=O)C(=O)NCC2CCCO2)N2CCc3ccccc32)cc1 (stereo not drawn)	0	65*
Clc1ccc(C2C=C(c3cccc(Br)c3)Nc3ncnn32)cc1 (stereo not drawn)	-2	1
O=C(NCc1ccco1)N1CCc2c(nc3cc(-c4ccccc4Cl)[nH]n3c2=O)C1	-2	24
CCCCCCNC(=O)N1C/C=C\C(c2ccc(OC)cc2)N(Cc2ccc(F)cc2)C(=O)C1 (stereo not drawn)	-4	48
COc1ccc(Nc2cc(-n3cccn3)ncn2)cc1	-1	-3
SMILES	Pf apPOL inh	mHTT-CaM PPI inh
CC1(C)OC(=O)C(=CNc2ccc(F)c(F)c2)C(=O)O1	3	2
COc1ccccc1-c1cnn2c(Nc3ccc(NC(C)=O)cc3)cc(C)nc12	-4	54*
COc1nccc(N2CCC(CC(=O)NCc3ccc(Cl)cc3)CC2)n1	-6	6
Cc1ccc(CN2CCN(C3CCN(C(=O)Nc4ccc5c(c4)OCO5)CC3)C2=O)cc1	-1	15
CCn1ccc(/C=C2/CC/C(=C\c3ccn(CC)n3)C2=O)n1	·	9
Cc1ccc2c(N)c(C(=O)c3ccc(Br)cc3)sc2n1	-8	-6
CSc1c(C(=O)Nc2ccccc2C)ccc2c1C(=O)c1ccccc1C2=O	2	7
Cc1c(C(=O)Nc2ccccc2C(F)(F)F)nnn1-c1ccc(C(C)C)cc1	2	-12
Oc1c(C(c2ccncc2)N2CCOCC2)ccc2cccnc12 (stereo not drawn)	-6	100*
COc1cc(C2=NOC(C(=O)Nc3ccc4c(c3)OCO4)C2)cc(OC)c1OC (stereo not drawn)	-5	60*

Screening data as filed in PubChem BioAssay.
